Assay results reported in PubChem BioAssay AID1063 (University of Pittsburgh Molecular Library Screening Center, 2008).
About 18,000 (9%) of roughly 200,000 compounds were called active. For the sample, actives were picked, then their nearest neighbours and some compounds at random. A number with no mark means an inactive call. No stated cut-off is given here; in the data, active means inhibition above about 50%; inactive means the rest. Where a SMILES comes first, the peptide text is derived from it. The star is where a group is joined. OPac = O=C(CO*)c1ccccc1; Bz = O=C(c1ccccc1)*

Assay: Leishmania major promastigote growth inhibition, primary screen (AID 1063);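 further: promastigotes grown with compound for 44 hours at 28 °C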
Settings: Leishmania major promastigotes, resazurin fluorescence viability; at 10 µM; active compounds read high

| SMILES | inhibition |
| --- | --- |
| CC1CCCCC1NC(=O)CN1CCC(O)(c2ccc3c(c2)OCO3)CC1 (centres undefined) | 30.1% |
| S=C(Nc1ccc2c(c1)OCO2)N1CCCC1 | -4.06% |
| COC(=O)c1cc2c(ccn2C)n1C | -2.26% |
| OC(COc1ccc2ccccc2c1)CN1CCOCC1 (centres undefined) | 59.9% (active) |
| Cc1cc(N2CCN(C)CC2)nc2ccc(NC(=S)N3CCOCC3)cc12 | 6.8% |
| COc1cc(OC)cc(-c2nc3ccccc3c(=O)n2NC(=O)c2cccnc2Cl)c1 | 46.3% |
| CN1CCN(C(=O)N2c3ccccc3CCc3ccccc32)CC1 | -0.1% |
| OC(COCCC12CC3CC(CC(C3)C1)C2)CN1CCCCC1 (centres undefined) | 92.4% (active) |
| O=C(CCSc1ccccc1)N1CCN(c2ccccc2F)CC1 | -5.13% |
| O=C(O)CC1S/C(=N\N=C/c2ccccc2O)N(c2ccc(O)cc2)C1=O (centres undefined) | -7.61% |
| C/C(CC(=O)Nc1ccc(C)cc1C)=N\NC(=O)C(C)C | 13.4% |
| O=C(NCc1ccncc1)C(=O)NCc1ccco1 | -7.02% |
| COc1ccc(NC(=O)N2CCC(Cc3ccccc3)CC2)cc1 | -0.62% |
| CCn1c(SCc2ccccc2)nc2c(c1=O)SCC2 | -0.56% |
| O=Cc1ccc(Oc2cccc(C(F)(F)F)c2)nc1 | 6.6% |
| O=C(c1ccc(S(=O)(=O)N2CCOCC2)cc1)N1CCN(c2ccccc2)CC1 | -2.9% |
| CCCCNCc1ccc(SC)cc1 | 76.3% (active) |
| Cn1cc([N+](=O)[O-])c(C(=O)Nc2ccc3c(c2)OCCO3)n1 | 10.7% |
| CN(C(=O)CSc1nc(C2CC2)nc2ccccc12)c1nc(-c2ccccc2)cs1 | 54.6% (active) |
| Cc1ccccc1OCCOc1ccc([N+](=O)[O-])cc1/C=N/n1cnnc1 | 37.6% |
| Cc1ccccc1NC(=S)N(CCCN1CCOCC1)Cc1cccs1 | 61.8% (active) |
| Cc1cccc2c1N(CC(=O)OC(C)C)C(=O)C2=O | -12.8% |
| Clc1ccc(-c2csc(-c3ccncc3)n2)cc1 | 5.86% |
| OCCC1CN(Cc2cccc(O)c2)CCN1CCc1ccccc1 (centres undefined) | -0.63% |
| CCOC(=O)c1c(C2CC2)csc1NC(=O)CSCc1c(C)noc1C | 100% (active) |

| SMILES | inhibition |
| --- | --- |
| CC(=O)Nc1cccc(/C(C)=N/NC(=O)c2c(-c3ccccc3Cl)noc2C)c1 | 3.3% |
| CC1CC(C)CN(C(=O)CSc2ccsc2[N+](=O)[O-])C1 (centres undefined) | 8.96% |
| CCC1CCCCN1C(=O)CSc1nc2c(c(=O)n(C)c(=O)n2C)n1C (centres undefined) | -6.11% |
| COc1ccc(C2=NN(C(=O)CCC(=O)O)C(c3cccs3)C2)cc1OC (centres undefined) | -5.57% |
| Cn1nc(-c2ccccc2)c(-c2nc(-c3ccc(Cl)cc3)no2)c1Cl | -4.1% |
| O=C(N/N=C/c1ccc(Cl)cc1)c1nc2ccc([N+](=O)[O-])cc2c(=O)[nH]1 | 13.4% |
| CCOc1ccc(-c2ccc(SCC(=O)N3CCOCC3)nn2)cc1 | -2.79% |
| CCCCN(C(=O)COc1ccc(NC(C)=O)cc1)C1CCS(=O)(=O)C1 (centres undefined) | -9.97% |
| COc1ccc(C(=O)Nc2ccc(CN3CCOCC3)cc2)cc1 | 0.71% |
| O=C(NCc1cccnc1)c1cccc(-c2cc3ccccc3oc2=O)c1 | 3.42% |
| CCC(CC)C(=O)N1CCN(c2cccc(C)c2C)CC1 | -3.72% |
| O=C(CC1C(=O)NCCN1Cc1ccc(-c2ccccc2)cc1)NCc1ccncc1 (centres undefined) | -2.72% |
| O=C(O)c1ccc(N/N=C/c2cn(-c3ccccc3)nc2-c2cccs2)cc1 | 46.2% |
| O=C1CC(N2CCN(c3ccc(F)cc3)CC2)C(=O)N1c1ccccc1 (centres undefined) | -0.81% |
| Cc1cc(Oc2ccc(Cl)cc2)nc(SCC(=O)c2ccccc2)n1 | 95.7% (active) |
| O=C(Cc1cccs1)N1CCCC(c2nc(-c3ccc(S(=O)(=O)N4CCCC4)cc3)no2)C1 (centres undefined) | 95.1% (active) |
| O=C(N1CCCCC1)N1CCN(C(=O)N2CCCCC2)CC1 | -3.35% |
| COc1ccc(CCn2ccc(O)c(Cc3ccc(Cl)cc3Cl)c2=O)cc1OC | 7.61% |
| Cc1ccc(N(C(=O)Cc2cccs2)C2C=CS(=O)(=O)C2)cc1Cl (centres undefined) | 3.36% |
| COC(=O)NNC1=CC(=O)CC(C)(C)C1 | -0.84% |
| Cc1ccc(NC(=O)c2ccc(S(=O)(=O)NCC3CCCO3)cc2)cc1C (centres undefined) | 12.2% |
| COc1cccc(CNC(=O)CCC2CCCN(Cc3ccc(OC(F)F)cc3)C2)c1 (centres undefined) | 98.5% (active) |
| Cc1csc(CN(C)C(=O)CC2C(=O)NCCN2CC(C)(C)C)n1 (centres undefined) | -1.56% |
| COC(=O)C(C)NC(=O)COc1ccc2ccccc2c1 (centres undefined) | 9.52% |
| CCc1ccc(-n2c(=S)sc3c(=O)n(-c4ccccc4OC)c(=S)[nH]c32)cc1 | -0.77% |

| SMILES | inhibition |
| --- | --- |
| CCC(C)(C)NC(=O)CN(C(=O)C(=O)Nc1ccc2c(c1)OCCO2)C(C)(C)CC | 9.2% |
| Cc1nn(-c2ccccc2)c(C)c1NC(=O)COc1ccc(Cl)cc1Cl | 43.4% |
| O=C(Nc1ccc(N2CCOCC2)cc1)c1ccc2c(c1)OCO2 | -0.26% |
| COc1ccc(C2Nc3ccccc3C(=O)N2Cc2ccccc2)cc1Cn1nnc2ccccc21 (centres undefined) | 97% (active) |
| O=C(c1cccc(S(=O)(=O)N2CCCC2)c1)N(Cc1ccco1)C1CCS(=O)(=O)C1 (centres undefined) | -2.42% |
| Cc1ccc(NC(=O)CSc2nnc(CNC(=O)c3ccccc3F)o2)cc1 | -3.87% |
| CCOC(=O)C1CCN(CCC(=O)Nc2cccc(C)c2)CC1 | 92.7% (active) |
| O=C(Nc1ccc(CSc2ccccc2)cc1)c1ccc(CN2CCOCC2)cc1 | 95.2% (active) |
| Cc1onc(-c2ccccc2Cl)c1C(=O)NCCn1ccc2ccccc21 | 5.91% |
| CC(=O)NC(Cc1c[nH]c2ccccc12)C(=O)O (centres undefined) | -12.4% |
| COc1ccc(O)c(C=Nc2cc(C)on2)c1 | -9.53% |
| O=C1NC(=O)C2C1C(c1ccc([N+](=O)[O-])cc1)=NN2Cc1ccccc1 (centres undefined) | -2.02% |
| CC(C)C(=O)OCC(=O)Nc1ccc2c(c1)CCC2 | -3.35% |
| Cc1ccc(C(=O)OC(C)CN2CCOCC2)cc1 (centres undefined) | -9.42% |
| O=C(CNC(=O)c1ccccc1)NCC(=O)OCC(=O)c1ccccc1 (Bz-Gly-Gly-OPac) | -9.69% |
| Cc1nn(CC(=O)Nc2ccc(N(C)C)cc2)c(C)c1[N+](=O)[O-] | 0.03% |
| Oc1ccc(/C=N/Nc2ccc(C(F)(F)F)cn2)cc1O | 95.4% (active) |
| COC(=O)c1ccc(C2CC(=O)Nc3cc(OC)c(OC)cc32)cc1 (centres undefined) | 53.2% (active) |
| COc1ccc(NC(=O)CN(Cc2ccccc2)S(C)(=O)=O)cc1OC | -6.14% |
| CCOC(=O)c1[nH]cnc1C(=O)Nc1ccccc1C | 4.69% |
| O=C(COC(=O)CC1CC2CCC1C2)NC(=O)NC1CCCC1 (centres undefined) | -2.24% |
| CC(NC(=O)Nc1ccccc1)C(c1cccs1)N1CCN(c2ccccc2)CC1 (centres undefined) | -1.95% |
| O=C(N/N=C/c1sc(N2CCCCC2)nc1-c1cccs1)c1cccnc1 | 66.3% (active) |
| O=C(CCCO)N/N=C/c1cc(Br)ccc1O | 12.7% |
| O=C(C1CCN(S(=O)(=O)c2cnc[nH]2)CC1)N1CCN(Cc2ccc3c(c2)OCO3)CC1 | -5.72% |

| SMILES | inhibition |
| --- | --- |
| COc1cccc(CNC(=O)CCC2CCCN(C(=O)c3ccoc3C)C2)c1 (centres undefined) | -4.54% |
| O=C(O)c1ccc2c3c(cccc13)C(=O)N(OS(=O)(=O)c1ccccc1)C2=O | -8.08% |
| O=C(CNC1CCCCC1)NCC1(c2ccccc2)CCCC1 | 19.4% |
| Cc1ccc(-c2nn(-c3ccccc3)cc2/C=N/NC(=O)c2ccc3c(c2)OCO3)cc1 | 8.23% |
| Cc1ccc(S(=O)(=O)Cn2nnnc2CN2CCN(Cc3ccc4c(c3)OCO4)CC2)cc1 | 93.4% (active) |
| CCCn1c(SCC(=O)Nc2cccc(C(=O)OCC)c2)nnc1-c1ccoc1C | 23.8% |
| Cc1ccc(N(C(=O)c2ccc(CN3CCOCC3)o2)C(C(=O)NCCC(C)C)c2cccs2)c(C)c1 (centres undefined) | 90.9% (active) |
| CCOC(=O)c1ccc(NNC(C)=O)c([N+](=O)[O-])c1 | -5.16% |
| CCN1CCN(CC(=O)c2cc(OC)c(OC)c(OC)c2)CC1 | -5.32% |
| CCC1=C/C(=C\c2ccc3c(c2)OCO3)C(=O)S1 | 78.2% (active) |
| Cc1cc([N+](=O)[O-])nn1Cc1ccc(F)cc1 | 10.1% |
| Cc1ccc(OCCCC(=O)NC(C)c2ccccc2)c(C)c1 (centres undefined) | 11.7% |
| COc1ccc(NC(=S)Nc2ccc(S(N)(=O)=O)cc2)c(C)c1 | 5.95% |
| CCOc1ccc(-c2n[nH]c(=S)n2/N=C/c2cc3c(cc2[N+](=O)[O-])OCO3)cc1 | 52.8% (active) |
| C/C(=N\NC(=O)c1cccc(N2CCCC2=O)c1)c1ccc(N)cc1 | -3.01% |
| CN(C)C(=O)CSc1n[nH]c(-c2ccco2)n1 | -3.34% |
| N#CC1=C(N)Oc2[nH]c(=S)[nH]c(=O)c2C12C(=O)Nc1ccccc12 (centres undefined) | -9.87% |
| CCSC1=NCCN1C(=O)c1ccc(S(=O)(=O)N(CC)CC)cc1 | 2.69% |
| Cc1ccc(-c2nnn(CC(=O)N(Cc3ccco3)C(C(=O)NC(C)(C)C)c3ccncc3)n2)o1 (centres undefined) | 4.2% |
| O=c1[nH]c(=S)[nH]c2[nH]c(=S)[nH]c12 | 7.12% |
| CN(CCOc1ccccc1)Cc1nc2cc(Cl)ccc2c(=O)[nH]1 | 7.34% |
| CCO[C@H]1OC(C(=O)N2CCN(Cc3ccccc3)CC2)=C[C@@H](c2cn(C(C)=O)c3ccccc23)[C@@H]1CCCO | 71.4% (active) |
| O=C(O)c1ccccc1-c1ccccc1C(=O)NCc1cccnc1 | -6.64% |
| CCn1c(SCC(=O)Nc2nccs2)nnc1-c1ccco1 | 0.22% |
